Source: PubChem (National Center for Advancing Translational Sciences (NCATS))
RECQ1 inh-1 – qHTS Assay for Inhibitors of RecQ-Like Dna Helicase 1 (RECQ1) | ATP-dependent DNA helicase Q1 (Homo sapiens), P46063 | RECQ1 DNA unwinding, red fluorescence kinetic read | Potency, µM (highest dose often 57.3 µM), without a hit: at the top dose activity, negative = inhibition, most hits filed as inhibitors | 0.54% of 240,000 active | AID 2549, 2010;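 further: plate controls were vehicle for no effect and no enzyme for full effect; nearly all actives have a fitted effect of over 30% in size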
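RECQ1T1 50 nM; forked duplex (20 bp + 30-nt ss tails) 200 nM, ATP 2 mM final; pH 8.0, 2 mM MgCl2, 2.5 ug/ml poly(dI-dC); 15 min compound preincubation; discontinuous kinetic read over 2 h at RT.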
TDP1 block – qHTS Assay for Inhibitors of Tyrosyl-DNA Phosphodiesterase (TDP1). Tyrosyl-DNA phosphodiesterase 1 (Homo sapiens), Q9NUW8. recombinant TDP1, AlphaScreen DNA substrate cleavage. Potency, µM (highest dose often 130 µM), for the others: at the top dose activity change, negative = inhibition, usual class: inhibitors. 0.28% of 350,000 active. AID 485290, 2010; further: nearly all actives have a fitted effect of over 40% in size
Target sequence (Q9NUW8 whole entry, looked up): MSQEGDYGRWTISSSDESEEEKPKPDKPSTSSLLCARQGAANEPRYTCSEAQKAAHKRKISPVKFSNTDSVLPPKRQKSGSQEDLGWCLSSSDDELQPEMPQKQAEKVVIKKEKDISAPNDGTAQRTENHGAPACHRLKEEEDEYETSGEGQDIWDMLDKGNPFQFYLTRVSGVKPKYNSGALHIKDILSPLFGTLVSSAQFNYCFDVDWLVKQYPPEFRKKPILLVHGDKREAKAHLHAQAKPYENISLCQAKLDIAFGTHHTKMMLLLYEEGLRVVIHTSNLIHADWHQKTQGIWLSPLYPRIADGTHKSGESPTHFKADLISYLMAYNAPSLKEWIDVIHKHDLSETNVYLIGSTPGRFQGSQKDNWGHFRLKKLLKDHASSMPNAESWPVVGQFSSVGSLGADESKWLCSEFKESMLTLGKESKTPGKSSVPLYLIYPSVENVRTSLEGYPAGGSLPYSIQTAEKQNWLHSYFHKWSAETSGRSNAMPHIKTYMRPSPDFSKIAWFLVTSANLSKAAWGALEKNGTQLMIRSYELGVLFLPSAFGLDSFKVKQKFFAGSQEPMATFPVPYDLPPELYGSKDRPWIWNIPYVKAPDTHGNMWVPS
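Here, a 5' biotin and 3' phosphotyrosine-FITC DNA oligonucleotide reports Tdp1 activity: intact substrate bridges AlphaScreen beads, while cleavage leaves a 3' phosphate and drops signal. All incubations at room temperature.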
BLM inh – qHTS Assay for Inhibitors of Bloom's syndrome helicase (BLM) | RecQ-like DNA helicase BLM (Homo sapiens), P54132 | Potency, µM (series often up to 56.1 µM), for the others: top-dose activity change, negative = inhibition, most hits filed as inhibitors | recombinant BLM DNA unwinding, fluorescence dequenching | AID 2528, 2010 | 0.2% of 350,000 active;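 further: plate controls were vehicle for no effect and no enzyme for full effect; nearly all actives have a fitted effect of over 35% in size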
LMNA splice mod – qHTS Assay for Modulators of Lamin A Splicing. Potency, µM (highest dose often 46.1 µM), inactives show top-dose ratio change, negative = inhibition, usual class: inhibitors. HeLa LMNA splicing GFP/RFP minigene ratio, 48 h. 0.01% of 200,000 active. AID 1487, 2009; active means well fitted inhibition curve with a large enough effect in the signal ratio, with a control signal flat, not every such curve was filed as active; inconclusive means small, poorly fitted or top-dose-only effect, or effect the other way, or a change in a side signal; the % refers to the signal ratio
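S3 HeLa stable clones carrying a lamin A-EGFP splicing minigene plus DsRed2 were seeded at 600 cells/well in Opti-MEM with 2% FBS, pin-dosed and incubated 48 h at 37°C. Acumen cytometry (488 nm) gave the GFP/RFP total-intensity ratio.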
KAT2A inh – qHTS Assay for Inhibitors of GCN5L2; Histone acetyltransferase KAT2A (Homo sapiens), Q92830; GCN5L2 HAT assay, ThioGlo1 CoA-SH fluorescence; Potency, µM (top dose mostly 58.9 µM), for inactives: at the highest dose activity change, negative = inhibition, usual class: inhibitors; 0.21% of 390,000 active
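qHTS, 1536-well. 20nM enzyme, pH 7.5 HEPES/EDTA/Tween-20 buffer; 15 min compound preinc., RT. Start: 75uM H3(1-25), 70uM AcCoA, 50uM ThioGlo1. Read Ex340/Em540 at t=0 (autofluorescence flag) and t=20 min.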
APEX1 inh – qHTS Assay for Inhibitors of the Human Apurinic/apyrimidinic Endonuclease 1 (APE1); 0.35% of 350,000 active; recombinant APE1, TAMRA/BHQ-2 abasic DNA cleavage fluorescence; Potency, µM (top dose mostly 65.8 µM), inactives show at the highest dose activity change, negative = inhibition, actives largely listed as inhibitors; DNA repair nuclease/redox regulator APEX1 (Homo sapiens), P27695;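 further: plate controls were vehicle for no effect and reference inhibitor for full effect; nearly all actives have a fitted effect of over 55% in size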
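Step 1: APE1 (0.75 nM) with compound, 15 min RT. Step 2: add 50 nM fluorophore/quencher THF duplex. Step 3: three fluorescence reads 60 s apart (525/598 nm); read 3 minus read 1 = reaction progress.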
RECQ1 inh conf – Confirmation qHTS Assay for Inhibitors of RecQ-Like Dna Helicase 1 (RECQ1) | shares compounds with RECQ1 inh-1 | 28% of 610 active | RECQ1 helicase DNA unwinding, fluorescence | Potency, µM (top dose mostly 229 µM), inactives show at the highest dose activity change, negative = inhibition, most hits filed as inhibitors; further: nearly all actives have a fitted effect of over 45% in size
RECQ1 ADP FP – Counterscreen for RECQ1 Inhibitors: ADP Fluorescence Polarization Displacement Assay; shares compounds with RECQ1 inh-1; ADP fluorescence polarization displacement counterscreen; Potency, µM (top dose mostly 228 µM), for inactives: at the highest dose activity change, negative = inhibition, most hits filed as inhibitors; 27% of 530 active; AID 2711, 2010; further: nearly all actives have a fitted effect of over 45% in size
RECQ1 inh-2 – Confirmation qHTS Assay for Inhibitors of RecQ-Like Dna Helicase 1 (RECQ1) - Round 2 Cherry Picks; shares compounds with RECQ1 inh-1; recombinant RECQ1 DNA unwinding, red fluorescence; Potency, µM (highest dose often 119 µM), inactives show at the top dose activity, negative = inhibition, usual class: inhibitors; 15% of 1,100 active; further: nearly all actives have a fitted effect of over 50% in size
* marks the source's active call; other numbers are inactive results; i = inactive; ? = inconclusive; . = no result given; [ ] = dose if it differs, or a comment. This is a sample that favours compounds with a hit; in the whole collection about 0.9% have one here. Unless noted, the call rests on the fitted dose curve; in most records, active means well fitted curve in the direction sought with a large enough effect; inconclusive means small, poorly fitted or top-dose-only effect, or another doubt; inactive means no such curve, though single readings can be large; an effect the other way counts as inactive or inconclusive. Unless noted, on the % scale 0 is the no-effect control and ±100 the full control effect; potency means the concentration at half of the fitted maximal effect.

SMILES	RECQ1 inh-1	TDP1 block	BLM inh	LMNA splice mod	KAT2A inh	APEX1 inh	RECQ1 inh-2	others
CSCC[C@H](N)C(=O)N[C@@H](C)C(=O)NCC(=O)N[C@@H](CCCN=C(N)N)C(=O)N[C@@H](CO)C(=O)NCC(=O)N[C@@H](CC(=O)O)C(=O)N[C@@H](CO)C(=O)N[C@@H](CC(=O)O)C(=O)N[C@@H](CCC(=O)O)C(=O)N[C@@H](CC(=O)O)C(=O)N[C@@H](CC(C)C)C(=O)N[C@@H](CC(C)C)C(=O)N[C@@H](CCCCN)C(=O)N[C@@H](C)C(=O)N[C@H](C(=O)O)C(C)C	-7%	11%	-1%	.	47%	?	.
O=C(c1ccc(F)cc1)N1CCOCC1	-2%	-3%	-1%	-13%[46 µM]	-6%	1%	.
O=c1c(N2CCN(c3ccc(F)cc3)CC2)csc2ccc(F)cc12	.	4%	-3%	?	-3%	.	.
COc1ccccc1Oc1nc2ccccn2c(=O)c1/C=C(\C#N)C(=O)Nc1c(C)n(C)n(-c2ccccc2)c1=O	0%	4%	-9%	.	-4%	2%	.	RECQ1 inh conf=5%;RECQ1 ADP FP=28%
Cc1ccnc(NS(=O)(=O)c2ccc(NC(=O)Cc3cccs3)cc2)n1	25µM*	-10%	-13%	8%	-27%	?	?
CCn1c(NN)nc2sc3c(c2c1=O)CCC3	?	0%	-16%	-10%	-6%	0%	-11%
O=S(=O)(c1ccccc1)N1CCN(c2nc(-c3ccc(F)cc3)nc3cc(Cl)ccc23)CC1	.	1%	.	.	.	.	.
O=C(/C=C/c1ccco1)Nc1sc2c(c1C(=O)O)CCC2	35µM*	.	5%	-3%	?	?	?
CC(=O)Nc1ccc(S(=O)(=O)/N=C2/NC(=O)/C(=C\c3ccco3)S2)cc1	?	?	0%	.	?	?	-24%
Cc1nn(C)c(Cl)c1NC(=O)OCc1ccc(Cl)cc1Cl	i	6%	-27%	1%	2%	0%	.
C[C@H]1COC(=O)O1	1%	8%	3%	.	7%	0%	.
O=C1c2ccccc2CCC1CNCCc1ccc(O)cc1 (configuration not stated)	13%	4%	.	.	3%	5%	.
Cc1ccc(NS(=O)(=O)c2ccc(-c3ccccc3)cc2)cc1C	.	-4%	.	.	.	.	.
COc1ccc(-c2cc(=O)oc3cc(OCC(C)=O)ccc23)cc1	-4%	3%	4%	?	-2%	12%	.
O=c1cc(-c2ccc(O)c(O)c2)oc2cc(O)c([C@@H]3O[C@H](CO)[C@@H](O)[C@H](O)[C@H]3O)c(O)c12	i	6%	7%	.	-9%	-10%	.
O=C(CCn1nnc2ccccc2c1=O)NCC1CCC(C(=O)O)CC1 (configuration not stated)	-5%	3%	0%	-5%	-10%	?	.	RECQ1 inh conf=9%;RECQ1 ADP FP=0%
Cc1cc(N/N=C/c2ccccc2Br)nc2ccccc12	-4%	6%	-2%	?	-1%	2%	.
O=C(O)c1c(Cl)c(Cl)c(Cl)c(Cl)c1-c1c2cc(I)c(=O)c(I)c-2oc2c(I)c(O)c(I)cc12	14µM*	29%	14µM*	?	2µM*	14µM*	.	RECQ1 inh conf=45µM*;RECQ1 ADP FP=0.89µM*
N#Cc1c(-c2ccco2)cc(-c2ccccc2)[nH]c1=O	22µM*	.	?	.	-21%	32µM*	.	RECQ1 inh conf=?;RECQ1 ADP FP=?
O=Cc1ccc(N2N=C(c3ccccc3)CC2c2ccccc2)cc1 (configuration not stated)	.	.	-9%	.	1%	18%	.
CSc1ccccc1NC(=O)COC(=O)c1ccccc1Cc1ccccc1	25µM*	-11%	-8%	-4%	-7%	-4%	-3%
CCN1CCN(c2nc(Nc3ccc(NC(C)=O)cc3)nc(Nc3ccc(NC(C)=O)cc3)n2)CC1	32µM*	-4%	18µM*	.	-9%	-4%	22µM*
CCOC(=O)c1ccc(N2C(=O)c3n[nH]c(-c4ccco4)c3C2c2ccc([N+](=O)[O-])cc2)cc1 (configuration not stated)	?	6%	-10%	?	-11%	-10%	-19%
COc1ccccc1CNc1ncnc2c1c(-c1ccccc1)cn2-c1cccc(C)c1	.	0%	-7%	-11%[46 µM]	-10%	.	.
O=C(c1ccc(Cl)c(S(=O)(=O)N2CCCCCC2)c1)N1CCCCC1	.	5%	-3%	.	-2%	54%	.
COc1ccc2c(c1-c1c3c(cc(Br)c1OC)CCCC3)CCCC2	0%	7%	2%	.	.	-5%	.
CC(Sc1nnc(COc2ccc(Cl)cc2)n1Cc1ccccc1)C(=O)O (configuration not stated)	-1%	-5%	3%	15%[46 µM]	-20%	4%	.	RECQ1 inh conf=17%;RECQ1 ADP FP=1%
COc1ccc(-c2nc3cnc(N4CCNCC4)nc3n(Cc3cccs3)c2=O)cc1	-12%	.	-28%	?	?	-6%	.
